Compound activity (PubChem)
G9a block – qHTS Assay for Inhibitors of Histone Lysine Methyltransferase G9a | Histone-lysine N-methyltransferase EHMT2 (Homo sapiens), Q96KQ7 | AID 504332, 2011 | hit rate 8.8% among 350,000 | G9a H3K9 monomethylation, AlphaScreen, 2 h | Potency, µM (series often up to 102 µM), without a hit: top-dose activity, negative = inhibition, actives largely listed as inhibitors; further: on the % scale 0 is the no-effect control and ±100 the full control effect; nearly all actives have a fitted effect of over 75% in size
Target sequence (Q96KQ7 913-1193 limits assumed): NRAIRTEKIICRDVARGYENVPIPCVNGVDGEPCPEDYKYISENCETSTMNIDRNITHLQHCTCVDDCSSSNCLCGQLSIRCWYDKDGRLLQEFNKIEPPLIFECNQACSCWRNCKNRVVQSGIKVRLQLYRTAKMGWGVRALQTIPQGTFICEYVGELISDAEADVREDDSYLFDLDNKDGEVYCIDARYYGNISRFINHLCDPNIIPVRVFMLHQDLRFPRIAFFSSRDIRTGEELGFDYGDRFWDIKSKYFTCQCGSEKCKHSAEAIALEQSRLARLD
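Readings reflect AlphaScreen signal from monomethyl-H3K9 antibody detection. HMT at 20 nM; substrate b-H3K9 500 nM; cofactor SAM 20 uM; 2 h RT reaction; compounds tested as titrations in qHTS with 15 min preincubation.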
JMJD2A Tudor – qHTS Assay for Inhibitors of JMJD2A-Tudor Domain; Lysine-specific demethylase 4A (Homo sapiens), O75164; AlphaScreen JMJD2A-Tudor / H3K4me3 peptide binding; Potency, µM (series often up to 114 µM), without a hit: top-dose activity change, negative = inhibition, actives largely listed as inhibitors; hit rate 4.4% among 390,000; AID 504339, 2011; further: on the % scale 0 is the no-effect control and ±100 the full control effect; nearly all actives have a fitted effect of over 50% in size
BAZ2B block – qHTS Assay for Inhibitors of BAZ2B; hit rate 4.4% among 360,000; Potency, µM (titrated, usually from 114 µM), inactives show top-dose activity change, negative = inhibition, hits mostly inhibitors; Bromodomain adjacent to zinc finger domain protein 2B (Homo sapiens), Q9UIF8; AlphaScreen BAZ2B-H3K14Ac peptide displacement; AID 504333, 2011; further: on the % scale 0 is the no-effect control and ±100 the full control effect; nearly all actives have a fitted effect of over 60% in size
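AlphaScreen displacement of biotin-H3(5-23)K14Ac peptide (50 nM final) from BAZ2B (50 nM final) in PBS pH 7.4, 0.01% Tween-20; complex preformed 30 min RT, then compounds (top 110 uM) 30 min RT, beads 20 min dark.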
Sfp PPTase inh – qHTS Assay for Inhibitors of Bacillus subtilis Sfp phosphopantetheinyl transferase (PPTase); AID 1490, 2009; Biochemical Sfp PPTase activity, qHTS; Potency, µM, for inactives: largest response in the series, negative = inhibition, most hits filed as inhibitors; hit rate 3.5% among 310,000;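 further: the enzyme is Sfp with the accession as filed and its product quenches rhodamine fluorescence; 0% = enzyme reaction without inhibitor and -100% = no enzyme wells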
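Reaction rates are the 30-min fluorescence difference (ex 525, em 598 nm) in wells containing 15 nM Sfp, 5 uM rhodamine-CoA and 12.5 uM BHQ-2-YbbR at pH 7.6 with 10 mM MgCl2.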
HP1b binding inh – HTS for Inhibitors of HP1-beta Chromodomain Interactions with Methylated Histone Tails | Chromobox protein homolog 1 (Homo sapiens), P83916 | AlphaScreen HP1-beta / biotin-H3K9me3 peptide binding | Potency, µM (titrated, usually from 114 µM), without a hit: at the top dose activity change, negative = inhibition, hits mostly inhibitors | hit rate 0.56% among 390,000; further: nearly all actives have a fitted effect of over 70% in size
Target sequence (P83916 whole entry, looked up): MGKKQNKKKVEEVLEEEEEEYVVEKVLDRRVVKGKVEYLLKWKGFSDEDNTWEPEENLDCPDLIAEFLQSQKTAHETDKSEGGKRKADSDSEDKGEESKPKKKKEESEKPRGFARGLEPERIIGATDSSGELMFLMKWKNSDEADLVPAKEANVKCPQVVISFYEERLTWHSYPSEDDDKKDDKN
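AlphaScreen: HP1-beta (50 nM) preformed 30 min with biotin-H3(1-18)K9me3 peptide (50 nM) in PBS pH 7.4, 0.01% Tween-20. Compound added for 30 min at RT, then streptavidin donor/nickel chelate acceptor beads (10 ug/mL) for 30 min.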
Starred values were filed as active, the others as inactive; u = inconclusive; x = no result shown; ! = not active in a repeat; [ ] = dose if it differs, or a comment. The list is not random: actives were taken first. Their share in the collection is about 12%. The call rests on the fitted dose curve; in most records, active means well fitted curve in the direction sought with a large enough effect; inconclusive means small, poorly fitted or top-dose-only effect, or another doubt; inactive means no such curve, though single readings can be large; an effect the other way counts as inactive or inconclusive. Potency means the concentration at half of the fitted maximal effect.

SMILES | G9a block | JMJD2A Tudor | BAZ2B block | Sfp PPTase inh | HP1b binding inh
CC(C)(O)c1ccccc1CC[C@@H](SCC1(CC(=O)O)CC1)c1cccc(/C=C/c2ccc3ccc(Cl)cc3n2)c1 | x | 79µM* | x | x | -5%
Cc1cc(C(F)F)nn1CC(=O)NC1C(=O)N2C(C(=O)O)=C(CSc3nnnn3C)CSC12 (configuration not stated) | 35µM* | -2% | 56µM* | 56µM* | 22%
c1ccc(CNc2ncnc3nc(N4CCOCC4)[nH]c23)cc1 | x | -13% | x | x | 33%
COC(=O)c1cc2sc(Cl)cc2n1Cc1cc(C)ccc1C | 74%[59 µM] | 79% | 66% | x | 115%
CCSc1nc2c(c(=O)[nH]c(=O)n2C)n1CC(O)COc1ccccc1C (configuration not stated) | 16µM* | -3% | -15% | u | -27%
CSCC[C@H](NC(=O)[C@@H]1Cc2ccccc2CN1)C(=O)NC(C)c1ccccc1 (some centres not stated) | 22µM* | u | -28% | 5% | 21%
COc1cc(/C=C/CN2CCN(CCC(C)C)C(CCO)C2)ccc1O (configuration not stated) | 71µM* | -25% | -21% | -1% | 21%
O=C1COc2ccc(C(=O)COC(=O)/C=C/c3ccc(Br)o3)cc2N1 | 28µM* | u | 45µM* | x | -53%
Cc1ccc(N2CN=c3s/c(=C\c4cccnc4)c(=O)n3C2)cc1 | 8% | -9% | -5% | -27% | 40%
COc1ccc2c(CNCc3cccs3)c(C(=O)O)n(Cc3ccc(C)cc3)c2c1 | -11%[59 µM] | -22% | u | x | 12%
COc1ccc(-c2nc(CCNC(=O)c3ccco3)cs2)cc1OC | u | -16% | -9% | -3% | 15%
Cc1cccn2c(=O)c3cc(C#N)c(=N)n(CCN4CCOCC4)c3nc12 | 19% | 7%[11.4 µM] | 50µM* | 6% | 1%
O=[N+]([O-])C(=C1NCCN1)C(Cl)=C(Cl)Cl | 56µM* | 11% | -11% | 6% | 44%
CCN1CCN(S(=O)(=O)c2ccc(Cl)c(C(=O)Nc3cc(Cl)ccc3N3CCOCC3)c2)CC1 | u | u | u | 11% | 14%
Cc1cc[n+](CC[n+]2ccc(C)cc2)cc1 | 15%[12.7 µM] | -18% | -8% | x | 25%
O=C(O)c1cc(-c2ccc(N3CCOCC3)cc2)nn1-c1ccccc1Cl | 56µM* | u | x | u | 31%
O=C(O)c1cccc(NC(=O)c2cn(-c3ccccc3)nc2-c2cccc(Br)c2)c1 | -5% | -16% | -7% | 29% | 9%
CC1(C)C2CCC1(CS(=O)(=O)NCc1ccc(Cl)cc1Cl)C(=O)C2 (configuration not stated) | 15% | -2% | -2% | 4% | 68%
Cc1c(C)n(C)c2ccc(C(=O)NCCN3CCOCC3)cc12 | u | -30% | -13%[57.1 µM] | 8% | 6%
C=CCc1cccc(C2NC(C(=O)O)CCC2C)c1 (configuration not stated) | x | x | x | 4% | x
CC(C)c1ccc(S(=O)(=O)Nc2ccc3oc4c(c3c2)C(=O)CC(C)(C)C4)cc1 | 7%[59 µM] | -13% | 12% | x | 24%
Cc1ccc(S(=O)(=O)N(CCC(=O)N2CCOCC2)c2ccccc2)cc1 | 14µM* | -8% | -5% | x | 15%
COc1ccc(-n2c(N)c(C(=O)NCc3ccco3)c3nc4ccccc4nc32)c(OC)c1 | 10%[12.7 µM] | 11% | 20% | u | 64%
CC1CCCCC1NC(=O)c1cccc(S(=O)(=O)N2CCN(C)CC2)c1 (configuration not stated) | 45µM* | -19% | -6% | x | 7%
O=C(Nc1cccc2ncccc12)c1ccc2c(c1)OCCO2 | -34%[12.7 µM] | -8% | -3% | 10% | 34%
SMILES | G9a block | JMJD2A Tudor | BAZ2B block | Sfp PPTase inh | HP1b binding inh
Cc1c(NC(=O)COC(=O)c2ccc(Cl)nc2)c(=O)n(-c2ccccc2)n1C | x | -13% | x | x | 0%
N#Cc1nc(Nc2cc(F)cc(F)c2)c2ncn(CCCN3CCCC3)c2n1 | x | -21% | x | x | x
COc1ccc(CN2CCc3c(c(=O)n4ncc(C(=O)N5CCN(c6ccc(F)cc6)CC5)c4n3C)C2)cc1 | 4%[59 µM] | -11% | 79µM* | x | 26%[57 µM]
CCCC[C@@H]1C[C@H]1C(NC(=O)c1ccc(C(F)(F)F)cc1)c1ccc(C(=O)OC)cc1 (some centres not stated) | x | x | x | 4% | x
Cc1ccc(NC(=O)N2CCc3ccccc32)cc1C | 7% | 3% | 0% | 16% | 49%
CCC(CC)c1nnc(NC(=O)c2ccc3c(c2)OCO3)s1 | 22µM* | -18% | -11% | 45µM* | u
CN(C)S(=O)(=O)c1cccc(NC(=S)NCCCn2ccnc2)c1 | -1% | -4%[57.1 µM] | 79µM* | 2% | 14%
COc1ccccc1N(C(=O)c1snc(C(N)=O)c1N)C(C(=O)NC1CCCC1)c1ccco1 (configuration not stated) | -12% | -29% | -5% | 8% | 26%
CCN(CC)CCCC(C)NC(=O)c1c(NC(=O)c2ccccc2)sc2c1CCCC2 (configuration not stated) | 79µM* | 45µM* | -14% | -18% | -10%
COC/C=C/C1=CC2=CC(=O)C(C)(OC(=O)c3cnc4ccccc4n3)C(=O)C2=CN1c1ccc(CO)cc1 (configuration not stated) | x | x | 10µM* | 56µM*! | x
O=C(O)c1cc([N+](=O)[O-])ccc1Oc1ccccc1 | x | -15% | x | x | 19%
CCN1CCN(Cc2c(C(=O)N/N=C(\C)c3ccc(Cl)cc3)nnn2-c2nonc2N)CC1 | 28µM* | -27% | u | -1% | 36%
CC(=NNC(=S)SCc1ccccc1)c1ccccn1 | x | 20µM* | x | x | -15%
CCc1ccc(NC(=O)N(Cc2ccc(C)cc2)Cc2cccn2-c2nnc(N3CCCC3=O)s2)cc1 | -11%[59 µM] | -29% | -11% | x | 3%
COC(=O)c1ccc(CSc2nc(C(F)(F)F)c3c(c2C#N)CCC3)o1 | 21%[0.0925 µM] | 21% | 0% | 56µM* | 81%
CCC(C)c1ccccc1OCCn1c(CCNC(=O)C2CCCCC2)nc2ccccc21 (configuration not stated) | x | -16%[57.1 µM] | x | x | 6%[57 µM]
O=C(NCCN1C(=O)S/C(=C\c2ccc(Cl)cc2Cl)C1=O)C1=COCCO1 | -34% | -11% | 8% | x | 18%
C/C(CCc1oc2c(Br)cc(Br)cc2c1-c1ccc(C)o1)=N\O | u | u | u | 22µM* | 2%
Cc1cc(C)nc(SCNC(=O)c2ccc(F)cc2)n1 | u | -35% | -1% | 50µM* | 48%
CC(c1ccccc1)N1C(=O)/C(=C/c2ccncc2)SC1=S (configuration not stated) | 28µM* | 16µM* | 16µM* | -30% | u
Clc1ccc(-c2nnc(-c3ccccc3)o2)cn1 | 9% | 6% | 3% | 8% | 18%
COc1ccc(C(=O)N2CCC3(CC2)CN(C(=O)NC(C)C)C3)cc1 | 6%[12.7 µM] | x | x | 3% | x
